Reference: PubChem BioAssay (NCI)
Compounds without any hit were thinned out: in the full panel of roughly 79,000, 15% have a hit. Cut-off read from the data, not from the text of the source: active = growth inhibition above about 70%; inactive = the rest.

Tests used:
[1] = NCI Yeast Anticancer Drug Screen. Data for the rad50 strain (AID 155);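 note: 0% = growth of vehicle-only cultures of the same strain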; conditions: S. cerevisiae rad50 strain growth inhibition; at 50.0 µM; active compounds read high
Method in brief: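 Vehicle-treated cultures provide the reference for the growth inhibition reported for compound-exposed, repair-deficient yeast.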

[2] = NCI Yeast Anticancer Drug Screen. Data for the mec2-1 strain (AID 157); conditions: S. cerevisiae mec2-1 strain, at 50.0 µM, active compounds read high
Method in brief: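 Strain: mec2-1 (DNA repair/cell cycle alteration). Compound exposure, then growth measured; inhibition expressed relative to vehicle.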

[3] = NCI Yeast Anticancer Drug Screen. Data for the sgs1 mgt1 strain (AID 161);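 note: 0% = growth of cultures given vehicle only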; conditions: S. cerevisiae sgs1 mgt1 strain, at 50.0 µM, active compounds read high
Method in brief: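 Mutant yeast exposed to compound; growth scored against vehicle-only wells.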

[4] = NCI Yeast Anticancer Drug Screen. Data for the cln2 rad14 strain (AID 165);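 note: 0% = growth equal to vehicle treated cultures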; conditions: S. cerevisiae cln2 rad14 strain, at 50.0 µM, active compounds read high
Method in brief: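 Compounds are applied to the cln2 rad14 yeast strain, and growth is then compared with that of vehicle-treated cultures to give inhibition.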

[5] = NCI Yeast Anticancer Drug Screen. Data for the bub3 strain (AID 167); conditions: S. cerevisiae bub3 mutant strain, at 50.0 µM, active compounds read high
Method in brief: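 Mutant yeast screening strain plus compound; vehicle-treated cultures serve as the 0% inhibition reference.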

[6] = NCI Yeast Anticancer Drug Screen. Data for the mlh1 rad18 strain (AID 175); conditions: S. cerevisiae mlh1 rad18 strain growth inhibition; at 50.0 µM; active compounds read high
Method in brief: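 Read-out is yeast growth inhibition, calculated against vehicle-only controls. The compound was applied to a strain engineered with DNA damage repair alterations.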

Measured: growth inhibition

O=C(c1ccccc1)C1C=CC=CN1Cc1ccccc1S(=O)(=O)O (stereo not drawn)
inactive: [1] 13.5% | [2] 0.6% | [3] -3.95% | [4] 3% | [5] 1.75% | [6] -19.2%

CN(C)C1CCC(C=C(C2CCC(CC(=O)O)CC2)C2CCC(CC(=O)O)CC2)CC1 (stereo not drawn)
inactive: [1] -2.95% | [2] -21.5% | [3] 9.6% | [4] 13.6% | [5] 1.05% | [6] 6.3%

COc1cc(C2CC=CCC2C(=O)O)cc(OC)c1OC (stereo not drawn)
inactive: [1] -13.6% | [2] 2.4% | [3] -0.65% | [4] 7.95% | [5] -0.25% | [6] 0.9%

CCN(CC)c1cc2oc(=O)cc(C)c2cc1NC(=O)c1cc([N+](=O)[O-])cc([N+](=O)[O-])c1
inactive: [1] -0.6% | [2] -0.7% | [3] -2.1% | [4] -0.4% | [5] 0% | [6] 15.3%

CCOc1ccc(Nc2ncnc3sc4c(c23)CCCC4)cc1
inactive: [1] 10.3% | [2] -1% | [3] -1.15% | [4] 12.7% | [5] 17.2% | [6] 8.9%

CC(CCl)NS(=O)(=O)c1ccccc1 (stereo not drawn)
inactive: [1] 2.1% | [2] 2.85% | [3] -2.85% | [4] 0.85% | [5] -7.5% | [6] -8.05%

CCCCOCCOC(=O)CCCCCC1C=CCCC1 (stereo not drawn)
inactive: [1] 10.8% | [2] 8.4% | [3] 8.65% | [4] -18.6% | [5] -8.35% | [6] 4.95%

CC(=O)C1C(=O)C(=O)N(c2ccccc2N2C(=O)C(=O)C(C(C)=O)C2=O)C1=O (stereo not drawn)
inactive: [1] 18.6% | [2] -2.25% | [3] 10.8% | [4] 17.8% | [5] -2.35% | [6] 25.8%

CCCCCCCCCCCCCCCCOc1ccc(C(=O)O)cc1
inactive: [1] 1.4% | [2] 0.75% | [3] 5.3% | [4] 8.35% | [5] 3% | [6] -16%

Oc1ccccc1C=NCCCN=Cc1ccccc1O
inactive: [1] 12.4% | [2] 0.25% | [3] 36.5% | [4] 15.5% | [5] 48.8% | [6] 21.5%

C/C(N)=N/OCc1ccccc1
inactive: [1] 8.9% | [2] 6.95% | [3] 10.7% | [4] 4.7% | [5] 10.2% | [6] 7.7%

CCOC(=O)C(Cc1ccccc1C)(NC(C)=O)C(=O)OCC
inactive: [1] 6.65% | [2] -0.25% | [3] 7.35% | [4] 4.1% | [5] 1.4% | [6] -11.2%

CN(C)CCSc1nc2ccccc2s1
inactive: [1] 7.6% | [2] 6.55% | [3] 28.7% | [4] 13.3% | [5] -16.6% | [6] 31.1%

C=C1N(c2cc(OC)c(OC)c(OC)c2)C(=O)OC12CCCCC2
inactive: [1] -4.05% | [2] 5.4% | [3] 0.2% | [4] 38.7% | [5] -0.3% | [6] 1.4%

Cc1ccc(C)c(NC(=O)CCC(=O)CC(=O)C(C)(C)C)c1
inactive: [1] -3.25% | [2] 8.35% | [3] 5.3% | [4] 15.5% | [5] -6.4% | [6] 12.7%

CC(C)(C)C1=CC(=C(c2ccc(-c3c4nc(c(-c5ccc(C(=C6C=C(C(C)(C)C)C(=O)C(C(C)(C)C)=C6)c6cc(C(C)(C)C)c(O)c(C(C)(C)C)c6)cc5)c5ccc([nH]5)c(-c5ccc(C(=C6C=C(C(C)(C)C)C(=O)C(C(C)(C)C)=C6)c6cc(C(C)(C)C)c(O)c(C(C)(C)C)c6)cc5)c5nc(c(-c6ccc(C(=C7C=C(C(C)(C)C)C(=O)C(C(C)(C)C)=C7)c7cc(C(C)(C)C)c(O)c(C(C)(C)C)c7)cc6)c6ccc3[nH]6)C=C5)C=C4)cc2)c2cc(C(C)(C)C)c(O)c(C(C)(C)C)c2)C=C(C(C)(C)C)C1=O
inactive: [1] 4.7% | [2] 2.6% | [3] -1.75% | [4] -38.6% | [5] -3.9% | [6] 14.4%

N#Cc1c(N)[n+]([O-])c2c([n+]1[O-])CCCC2
inactive: [1] 11.4% | [2] 3.35% | [3] 7% | [4] -43.2% | [5] -14.8% | [6] -3.35%

C=CCCCCOCOCCOC
inactive: [1] 13.7% | [2] 17.6% | [3] 5.8% | [4] 0.5% | [5] 0.15% | [6] -28.4%

CC12C=C[C@]3(CC[C@@H]4[C@@](C)(CO)CCC[C@]4(C)C3CC1)C2 (stereo partly drawn)
inactive: [1] 13.4% | [2] -2.7% | [3] 12.9% | [4] 8.25% | [5] 15.3% | [6] 7.6%

CC12CCC(CC1C(=O)O)C2 (stereo not drawn)
inactive: [1] 19.4% | [2] 16.3% | [3] 24.9% | [4] 22.1% | [5] 9.75% | [6] 15.3%

CC(C)NCC1CCCO1 (stereo not drawn)
inactive: [1] -6.65% | [2] -23.2% | [3] -16.4% | [4] 4.9% | [5] -5.7% | [6] -7.85%

Cc1cc2ccccc2n1C
inactive: [1] 4.05% | [2] 5.45% | [3] 39.5% | [4] 10.1% | [5] 31.9% | [6] 18.2%

CC1=CC(O/C=C2\C(=O)OC3C=CCC23)OC1=O (stereo not drawn)
inactive: [1] -1.6% | [2] -32% | [3] 17.4% | [4] 4.05% | [5] -11.6% | [6] 0.55%

CCCCCC(=O)NCCCOC
inactive: [1] -20% | [2] 10.8% | [3] -0.35% | [4] -46.4% | [5] -13.7% | [6] -8.9%

Cc1ccc(C2=Nc3cccc4cccc(c34)N2)cc1
inactive: [1] -40% | [2] -71.7% | [3] -26.3% | [4] 11.1% | [5] -2.2% | [6] -8.85%

O=C/C=C/C=C/C=C/c1ccccc1
inactive: [1] 32.6% | [2] -6.15% | [3] 14.4% | [4] 13.7% | [5] -5.25% | [6] 27.6%

CCCCS(=O)(=O)CCCCCCl
inactive: [1] 1.55% | [2] -2.95% | [3] -6.25% | [4] -13.5% | [5] -6.45% | [6] 9.55%

CCCCOB1OC(c2ccccc2)(c2ccccc2)c2ccccc2C(c2ccccc2)(c2ccccc2)O1
inactive: [1] 31.1% | [2] 3.65% | [3] 27.2% | [4] 3.85% | [5] -2.1% | [6] 22.6%

COc1cc(CC(=O)O)c(Br)cc1C
inactive: [1] 5.95% | [2] 20.9% | [3] 4.15% | [4] 0.05% | [5] -0.85% | [6] -2.65%

Oc1ccc(-c2csc(NNC3=NC/C(=C/c4ccc5c(c4)OCO5)S3)n2)cc1O
inactive: [1] 30.9% | [2] -16.9% | [3] 40.4% | [4] -11.4% | [5] 21.1% | [6] 40.8%

O=c1[nH]nc(-c2ccc3c(c2)Cc2ccccc2-3)c2ccccc12
inactive: [1] 12.8% | [2] -0.15% | [3] -23.9% | [4] -1.95% | [5] 10.3% | [6] 17.5%

NC(=O)N1CCCCC1
inactive: [1] 7.2% | [2] -6.6% | [3] 24.4% | [4] 7.2% | [5] 13.9% | [6] 4.65%

Cc1cc2c(=O)cc(-c3ccc(C(F)(F)F)cc3)oc2c(C(=O)O)c1C
inactive: [1] -34.6% | [2] -3.8% | [3] -2.3% | [4] 13.1% | [5] 0.4% | [6] 12.8%

CC(=O)Nc1ccc(S(=O)(=O)c2ccc(NC(C)=O)s2)s1
inactive: [1] -6.05% | [2] -1.3% | [3] -4.1% | [4] -15.4% | [5] -15.3% | [6] -18.9%

CN(C)CCCOc1nc2c(c(=O)n(C)c(=O)n2C)n1C (tested in a mixture with another compound)
inactive: [1] 0.9% | [2] 8.9% | [3] -19.9% | [4] -9.35% | [5] -18.9% | [6] -7.15%

C/C=C\COC(=O)CC(C)=O
inactive: [1] -1.35% | [2] -23.4% | [3] -4.3% | [4] -2.75% | [5] -26.3% | [6] -16.6%

[O-]C(=N/C(=N/[n+]1ccccc1)c1ccccc1)c1ccccc1
inactive: [1] 12.2% | [2] 10.9% | [3] 4.2% | [4] -9% | [5] -4.05% | [6] 2%

O=C(O)C1Cc2c([nH]c3ccccc23)C(c2ccccc2)N1 (stereo not drawn)
inactive: [1] 1.3% | [2] 11.1% | [3] 10.8% | [4] -56.6% | [5] -16.8% | [6] 14.4%
